# Results: PubChem BioAssay (NCATS)
# Inconclusive results are not listed. A call without a number means that no potency is given here. A number with no mark means an inactive call. Active and inactive are the calls of the source. The call rests on the fitted dose curve; in most records, active means well fitted curve in the direction sought with a large enough effect; inconclusive means small, poorly fitted or top-dose-only effect, or another doubt; inactive means no such curve, though single readings can be large; an effect the other way counts as inactive or inconclusive.
# Assays:
# [1] = Quantitative High-Throughput drug screen in 47 multiple myeloma cell lines against the NCATS MIPE library collection: H1112_PLB cell viability assay (AID 1918967; further: nearly all actives have a fitted effect of over 30% in size; further: potency means the concentration at half of the fitted maximal effect)
# Procedure, shortened: (§1)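 Steps: seed 500 cells per well; pin-transfer MIPE 4.0 library; incubate 48 h at 37C, 5% CO2, humidified; add CellTiter-Glo, 5 min room temperature; read luminescence.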
# [2] = Quantitative High-Throughput drug screen in 47 multiple myeloma cell lines against the NCATS MIPE library collection: KMS12BM_JCRB cell viability assay (AID 1918971); further: nearly all actives have a fitted effect of over 35% in size; further: potency means the concentration at half of the fitted maximal effect
# Procedure, shortened: (§2)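 Myeloma cells (500 per well) were exposed to MIPE 4.0 compounds by pin transfer and incubated 48 hours at 37C, 5% CO2. Viability was read as ATP by CellTiter-Glo luminescence, normalised to DMSO (100%) and media-only (0%) wells.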
# [3] = Quantitative High-Throughput drug screen in 47 multiple myeloma cell lines against the NCATS MIPE library collection: MMM1_PLB cell viability assay (AID 1918976); further: potency means the concentration at half of the fitted maximal effect; nearly all actives have a fitted effect of over 35% in size
# Procedure, shortened: (§3)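 500 cells/well; MIPE 4.0 drugs pin-transferred; 48 h, 37C, 5% CO2. CellTiter-Glo, 5 min RT, luminescence. Controls: DMSO 100%, media 0%.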
# [4] = Quantitative High-Throughput drug screen in 47 multiple myeloma cell lines against the NCATS MIPE library collection: MOLP8_DSMZ cell viability assay (AID 1918977); further: nearly all actives have a fitted effect of over 45% in size
# Procedure, shortened: as §3
# [5] = Quantitative High-Throughput drug screen in 47 multiple myeloma cell lines against the NCATS MIPE library collection: MM1S_ATCC cell viability assay (AID 1918980); further: nearly all actives have a fitted effect of over 45% in size; further: potency means the concentration at half of the fitted maximal effect
# Procedure, shortened: as §3
# [6] = Quantitative High-Throughput drug screen in 47 multiple myeloma cell lines against the NCATS MIPE library collection: KMS28PE_JCRB cell viability assay (AID 1918983); further: nearly all actives have a fitted effect of over 35% in size; further: potency means the concentration at half of the fitted maximal effect
# Procedure, shortened: as §3
# [7] = Quantitative High-Throughput drug screen in 47 multiple myeloma cell lines against the NCATS MIPE library collection: KMS27_JCRB cell viability assay (AID 1918970); details: KMS27 myeloma cells, CellTiter-Glo ATP viability, 48 h; viability (% of DMSO): at 45.8 µM (top of the series); further: nearly all actives have a fitted effect of over 30% in size; further: potency means the concentration at half of the fitted maximal effect
# Procedure, shortened: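 KMS27_JCRB myeloma cells, 500 per well, exposed 48 h at 37 C, 5% CO2 to MIPE 4.0 compounds. Viability from ATP by CellTiter-Glo luminescence, normalized to DMSO (100%) and medium-only (0%) wells.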
# [8] = Quantitative High-Throughput drug screen in 47 multiple myeloma cell lines against the NCATS MIPE library collection: KMS26_JCRB cell viability assay (AID 1918975); further: nearly all actives have a fitted effect of over 45% in size
# Procedure, shortened: as §2
# [9] = Quantitative High-Throughput drug screen in 47 multiple myeloma cell lines against the NCATS MIPE library collection: NCIH929_DSMZ cell viability assay (AID 1918978); further: nearly all actives have a fitted effect of over 35% in size; further: potency means the concentration at half of the fitted maximal effect
# Procedure, shortened: as §3
# [10] = Quantitative High-Throughput drug screen in 47 multiple myeloma cell lines against the NCATS MIPE library collection: OCIMY1_PLB cell viability assay (AID 1918979); further: nearly all actives have a fitted effect of over 35% in size
# Procedure, shortened: as §3
# [11] = Quantitative High-Throughput drug screen in 47 multiple myeloma cell lines against the NCATS MIPE library collection: MM1R_ATCC cell viability assay (AID 1918981); further: nearly all actives have a fitted effect of over 35% in size; further: potency means the concentration at half of the fitted maximal effect
# Procedure, shortened: as §3
# [12] = Quantitative High-Throughput drug screen in 47 multiple myeloma cell lines against the NCATS MIPE library collection: LP1_DSMZ cell viability assay (AID 1918982); further: nearly all actives have a fitted effect of over 35% in size; further: potency means the concentration at half of the fitted maximal effect
# Procedure, shortened: as §3
# [13] = Quantitative High-Throughput drug screen in 47 multiple myeloma cell lines against the NCATS MIPE library collection: KMS34_JCRB cell viability assay (AID 1918985); further: nearly all actives have a fitted effect of over 40% in size
# Procedure, shortened: as §3
# [14] = Quantitative High-Throughput drug screen in 47 multiple myeloma cell lines against the NCATS MIPE library collection: Karpas25_ECACC cell viability assay (AID 1918968; further: nearly all actives have a fitted effect of over 35% in size; further: potency means the concentration at half of the fitted maximal effect)
# Procedure, shortened: as §1
# [15] = Quantitative High-Throughput drug screen in 47 multiple myeloma cell lines against the NCATS MIPE library collection: KMS12PE_JCRB cell viability assay (AID 1918972); further: nearly all actives have a fitted effect of over 30% in size; further: potency means the concentration at half of the fitted maximal effect
# Procedure, shortened: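 CellTiter-Glo luminescence (ATP) after 48 h compound exposure, 37C/5% CO2; 500 cells/well; MIPE 4.0 approved/investigational drugs pinned in; DMSO = 100%, media only = 0% viability.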
# [16] = Quantitative High-Throughput drug screen in 47 multiple myeloma cell lines against the NCATS MIPE library collection: KMS20_JCRB cell viability assay (AID 1918973); further: nearly all actives have a fitted effect of over 45% in size; further: potency means the concentration at half of the fitted maximal effect
# Procedure, shortened: as §1
# [17] = Quantitative High-Throughput drug screen in 47 multiple myeloma cell lines against the NCATS MIPE library collection: KMS21BM_JCRB cell viability assay (AID 1918974); details: ATP luminescence, 48 h; viability: at 45.8 µM (top of the series)
# Procedure, shortened: as §1
# [18] = Quantitative High-Throughput drug screen in 47 multiple myeloma cell lines against the NCATS MIPE library collection: L363_DSMZ cell viability assay (AID 1918984); further: nearly all actives have a fitted effect of over 40% in size; further: potency means the concentration at half of the fitted maximal effect
# Procedure, shortened: as §3
Structure (SMILES),Potency [1],Potency [2],Potency [3],Potency [4],Potency [5],Potency [6],Potency [7],Potency [8],Potency [9],Potency [10],Potency [11],Potency [12],Potency [13],Potency [14],Potency [15],Potency [16],Potency [17],Potency [18],viability [17]
c1ccc2c(Oc3nc(Nc4ccc(N5CCOCC5)cc4)c4ncn(C5CCCCC5)c4n3)cccc2c1,inactive,16.6 µM (active),13.2 µM (active),inactive,inactive,inactive,–,–,–,–,–,–,–,–,–,–,–,–,–
C=CC1=C(C(=O)O)N2C(=O)[C@@H](NC(=O)C(=NO)c3csc(N)n3)[C@H]2SC1,inactive,inactive,–,–,inactive,inactive,inactive,inactive,inactive,inactive,inactive,inactive,inactive,–,–,–,–,–,–
O=c1ccn([C@@H]2O[C@H](CO)[C@H](O)[C@@H]2F)c(=O)[nH]1,–,–,2.64 µM (active),inactive,5.26 µM (active),inactive,–,inactive,11.8 µM (active),inactive,inactive,inactive,inactive,9.35 µM (active),inactive,inactive,inactive,inactive,–
O=C(NCc1ccccc1)[C@H](Cc1ccccc1)NC(=O)[C@@H]1O[C@@H]1C(=O)NCCc1ccc(O)cc1,inactive,–,20.9 µM (active),–,1.18 µM (active),inactive,–,–,inactive,–,10.5 µM (active),–,–,23.5 µM (active),23.5 µM (active),–,–,16.6 µM (active),–
C[C@@H]1[C@H](C)CC[C@]2(C(=O)O)CC[C@]3(C)C(=CC[C@@H]4[C@@]5(C)C[C@@H](O)[C@H](O)[C@@](C)(CO)[C@H]5CC[C@]43C)[C@@H]12,inactive,–,–,inactive,–,inactive,inactive,inactive,inactive,inactive,inactive,inactive,inactive,inactive,inactive,inactive,–,–,–
CC[C@H]1OC(=O)[C@H](C)[C@@H](O[C@H]2C[C@@](C)(OC)[C@@H](O)[C@H](C)O2)[C@H](C)[C@@H](O[C@@H]2O[C@@H](C)C[C@H](N(C)C)[C@@H]2O)[C@](C)(O)C[C@@H](C)C(=O)[C@H](C)[C@@H](O)[C@]1(C)O,inactive,–,–,–,inactive,–,inactive,inactive,inactive,inactive,–,inactive,–,–,inactive,–,inactive,inactive,–
CC(N[C@H]1CCCC[C@H]1NC(=O)c1ccc(Cl)cc1)c1cccc2ccccc12 (stereo not given in full),20.9 µM (active),–,–,inactive,8.33 µM (active),inactive,0.118 µM (active),inactive,–,inactive,–,inactive,–,–,–,–,–,0.0833 µM (active),–
CCC[C@H]1C[C@H](C(=O)N[C@@H]([C@@H]2O[C@@H](SC)[C@@H](O)[C@@H](O)[C@@H]2O)[C@H](C)Cl)N(C)C1,inactive,–,–,inactive,inactive,inactive,inactive,–,inactive,inactive,inactive,–,inactive,–,inactive,inactive,–,inactive,–
O=[N+]([O-])c1cn2c(n1)OC[C@@H](OCc1ccc(OC(F)(F)F)cc1)C2,inactive,–,8.33 µM (active),inactive,2.64 µM (active),–,–,inactive,inactive,inactive,–,inactive,–,inactive,inactive,–,–,–,–
CCCCOc1ccc(C(=O)Nc2ccc(F)cc2F)cc1,inactive,–,–,–,–,–,inactive,–,inactive,–,–,inactive,–,inactive,–,–,–,inactive,103% (active)
CN1[C@H]2CC(OC(=O)[C@@H](CO)c3ccccc3)C[C@H]1[C@H]1O[C@H]12 (stereo not given in full),inactive,–,–,inactive,inactive,inactive,inactive,inactive,inactive,inactive,inactive,inactive,inactive,inactive,inactive,7 nM (active),–,inactive,–
C[C@H](O)[C@@H]1C(=O)N2C(C(=O)O)=C(S[C@@H]3CN[C@H](CNS(N)(=O)=O)C3)[C@@H](C)[C@@H]12,inactive,–,–,–,–,inactive,inactive,inactive,inactive,inactive,inactive,inactive,–,inactive,inactive,–,–,–,–
O=C1c2cccc(O)c2C(=O)c2c(O)cc(CO)cc21,inactive,–,–,–,inactive,5.9 µM (active),inactive,inactive,inactive,inactive,inactive,16.6 µM (active),–,–,inactive,inactive,–,–,–
O=C1NC(O)CCN1[C@@H]1O[C@H](CO)[C@H](O)[C@H]1O (stereo not given in full),inactive,–,–,–,–,inactive,–,inactive,–,inactive,inactive,5.9 µM (active),–,inactive,inactive,–,–,–,–
OCCN1C[C@H](O)[C@@H](O)[C@H](O)[C@@H]1CO,inactive,inactive,–,–,–,–,–,inactive,inactive,–,inactive,inactive,inactive,inactive,inactive,–,–,inactive,–
O=C(O)CCCCC(CCSCc1ccccc1)SCc1ccccc1 (stereo not given),–,inactive,–,inactive,–,inactive,13.2 µM (active),inactive,inactive,inactive,inactive,–,inactive,–,16.6 µM (active),–,–,13.2 µM (active),–
CC1(C)[C@H](O[C@H]2O[C@H](C(=O)O)[C@@H](O)[C@H](O)[C@H]2O[C@@H]2O[C@H](C(=O)O)[C@@H](O)[C@H](O)[C@H]2O)CC[C@@]2(C)[C@H]1CC[C@]1(C)[C@H]2C(=O)C=C2[C@H]3C[C@@](C)(C(=O)O)CC[C@]3(C)CC[C@]21C,inactive,inactive,–,–,–,inactive,–,inactive,inactive,inactive,–,–,inactive,–,inactive,–,–,–,–
